Screening results from PubChem BioAssay.
Only some compounds are listed: those with a hit (about 6.1% of all), similar ones and a draw of the others.
PK Bst = modulators of Bacillus stearothermophilus pyruvate kinase; Potency, µM; actives 1.2% (n = 51,000); purified pyruvate kinase, luminescence ATP production; ribose 5-phosphate activator present at AC10; in the data active means potency below about 11 µM; inconclusive means mostly about 12 µM to 25 µM;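 the screen sought inhibitors and activators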
ALOX15 inhib = 15-hLO (ALOX15) enzyme inhibition. purified 15hLO-1, xylenol orange hydroperoxide absorbance. Potency, µM (series often up to 57.1 µM), hits mostly inhibitors. actives 1.4% (n = 74,000); further: nearly all actives have a fitted effect of over 55% in size
Target sequence (P16050 whole entry, looked up): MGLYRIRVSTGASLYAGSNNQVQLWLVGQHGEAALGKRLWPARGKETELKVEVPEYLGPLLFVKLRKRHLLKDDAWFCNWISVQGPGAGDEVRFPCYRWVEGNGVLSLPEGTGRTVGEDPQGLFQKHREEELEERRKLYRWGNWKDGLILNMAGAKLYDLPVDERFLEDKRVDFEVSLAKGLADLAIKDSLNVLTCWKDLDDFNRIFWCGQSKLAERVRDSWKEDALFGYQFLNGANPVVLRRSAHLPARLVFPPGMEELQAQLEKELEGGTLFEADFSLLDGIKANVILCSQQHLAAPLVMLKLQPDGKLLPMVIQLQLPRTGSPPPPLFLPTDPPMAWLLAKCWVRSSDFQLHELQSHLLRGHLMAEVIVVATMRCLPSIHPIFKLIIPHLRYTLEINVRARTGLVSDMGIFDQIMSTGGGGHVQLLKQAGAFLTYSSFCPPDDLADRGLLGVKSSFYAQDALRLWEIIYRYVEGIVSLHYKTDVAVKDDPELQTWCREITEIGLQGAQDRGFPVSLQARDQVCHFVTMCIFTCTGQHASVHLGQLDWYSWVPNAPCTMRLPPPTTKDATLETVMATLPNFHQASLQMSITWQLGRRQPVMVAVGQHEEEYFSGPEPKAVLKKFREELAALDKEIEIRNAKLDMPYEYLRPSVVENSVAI
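Purified human 15hLO-1 (40 nM) in 25 mM Hepes pH 7.5, 0.01% Triton X-100, preincubated 15 min RT with compound, then 50 uM arachidonic acid for 6 min. Hydroperoxide read by ferrous/xylenol orange, 30 min; 573/405 nm absorbance ratio gave progress.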
ERK AVP block = inhibitors of vasopressin-stimulated ERK signaling pathway | AID 995 | actives 0.99% (n = 72,000) | Potency, µM (highest dose often 57.5 µM), usual class: inhibitors | HEK293-V1b, vasopressin-stimulated pERK AlphaScreen; further: nearly all actives have a fitted effect of over 55% in size
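Phosphorylated ERK1/2 detected via AlphaScreen bead proximity in lysates of V1b-expressing HEK293 cells given 25 nM vasopressin for 5 min after 30 min compound exposure (37 °C). AC50 from Hill equation; basal DMSO 0%, vasopressin 100%.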
FLuc inh = blocks Photinus pyralis firefly luciferase activity | AID 411 | actives 2.2% (n = 72,000) | P08659 | purified firefly luciferase, luminescence, 8 min | Potency, µM (highest dose often 57.1 µM), most hits filed as inhibitors; further: nearly all actives have a fitted effect of over 40% in size
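Inhibition of light generation by firefly luciferase from ATP and luciferin was profiled with concentration-response curves per sample, ATP held at 10 uM within the enzyme's linear range. Plates were read by luminescence after an 8-minute ambient incubation.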
Tau filament bind = binders of human tau filaments; actives 2% (n = 71,000); recombinant tau filaments, thioflavin S fluorescence, 15 h; filaments grown with octadecylsulfate alongside compound; Potency, µM (titrated, usually from 57.1 µM); P10636;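 further: actives lower thioflavin S fluorescence by blocking filaments or displacing dye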
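Assay mix: 1 uM His-tagged tau, 30 uM sodium octadecylsulfate, thioflavine S dye in HEPES/NaCl/DTT buffer. Compound is added prior to the inducer. Fluorescence after 15 h at 37 C.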
Hsp90 Hop PPI = changes Hsp90-Hop TPR2A binding signal, up or down | AlphaScreen TPR2A-His6 binding biotin-Hsp90 C-terminal peptide | Potency, µM (titrated, usually from 57 µM) | actives 0.44% (n = 71,000); active means well fitted curve in either direction with a large enough effect; inconclusive means small, poorly fitted or top-dose-only effect, or another doubt
Hits are given with their value; 0 = inactive; ? = inconclusive; - = not tested or not shown; [ ] = remark or other dose. Unless noted, the call rests on the fitted dose curve; in most records, active means well fitted curve in the direction sought with a large enough effect; inconclusive means small, poorly fitted or top-dose-only effect, or another doubt; inactive means no such curve, though single readings can be large; an effect the other way counts as inactive or inconclusive.

SMILES | PK Bst | ALOX15 inhib | ERK AVP block | FLuc inh | Tau filament bind | Hsp90 Hop PPI
CNc1nc(-c2ccc(Cl)cc2)cs1 | 8.12 | 0 | 0 | 10µM | 0 | 0
c1ccc(-c2csc(-c3nc4ccccc4[nH]3)n2)cc1 | - | 7.94µM | 1.26µM | - | - | -
COc1ccccc1-c1nccc(Nc2ccc(F)cc2)n1 | - | 0 | 0 | 0[2.29 µM] | 15.8µM | 0
C[C@@]12C(=O)OC(=O)[C@@]1(C)[C@H]1CC[C@@H]2O1 | - | 0 | 7.94µM | 0[11.4 µM] | ? | ?
CCOC(=O)c1sc2nc(N3CCOCC3)c3c(c2c1N)CC(C)(C)N(C)C3 | - | 0 | 0 | 0 | 13µM | 0
N#Cc1c(N)nc(SCC(=O)OCc2ccccc2)c(C#N)c1-c1ccco1 | 0 | 16µM | 0 | 0 | 0 | 0
CCC(=O)Nc1cccc(-c2nnc(SCC(=O)c3ccccc3)n2C)c1 | - | 0 | 0 | 15.8µM | 0 | 0
CCN(CCCNC(=O)C1CCN(S(=O)(=O)c2cccc3nonc23)CC1)Cc1ccccc1 | 0 | 0 | 0 | 0 | 20µM | 0
Cc1ccc(O)c(C(=O)c2cnc3c(c2)CN(CCC(C)C)C(=O)N3)c1 | 0 | ? | 0 | 0 | 0 | 0
COc1cc2[nH]c(=O)n(CCC(=O)NC3CCCC3)c(=O)c2cc1OC | 0 | 0 | 0 | 0 | 0 | 0
O=C(OCC(=O)N1CCN(C(=O)c2ccco2)CC1)c1cc(-c2ccccc2)nc2ccccc12 | ? | 0 | 20µM | 0 | 0 | 0
Cc1ccccc1CN1C2=NCCN2C(=O)C2=C1CCN(Cc1ccccc1)C2 | - | 0[11.4 µM] | 0[11.5 µM] | 0[11.4 µM] | 0[11.4 µM] | 0[11 µM]
Cc1ccc(C(=O)Nc2nc3ccccc3s2)s1 | - | 0 | - | - | - | -
CC1(C)OC2CC3C4CC(F)C5=CC(=O)C=CC5(C)C4C(O)CC3(C)[C@]2(C(=O)CO)O1 (stereo not given in full) | - | 0 | 0 | - | - | -
Cc1ccc(C(=O)C2CCN(CC(=O)Nc3ccc(N(C)C)cc3)CC2)cc1 | 0 | 0 | 15.8µM | 0 | 20µM | 0
O=C(Nc1ccccc1N1CCN(C(=O)c2ccc(Cl)cc2)CC1)c1cccnc1 | ? | 0 | 0 | 0 | 0 | 0
N=c1c(C(=O)NCc2ccccc2)cc2c(=O)n3ccccc3nc2n1CCCN1CCOCC1 | 0 | ? | 0 | 0 | ? | 0
N#CCCn1c(=O)c(-c2cccs2)nc2cnc(N3CCOCC3)nc21 | - | 0 | ? | 0[11.4 µM] | 0 | 0
O=C(Nc1ccc2c(c1)OCCO2)NC1CCCCC1 | - | 0[11.4 µM] | 0 | 7.9µM | 0[11.4 µM] | 0[11 µM]
O=C(Nc1ccc(Cl)cc1)Nc1ccc(N2CCOCC2)cc1 | 0 | 0 | 0 | 0 | 0 | 0
COC(=O)[C@@]1(Cc2ccccc2)[C@H]2c3cc(C(=O)N4CCCC4)n(Cc4cc(F)cc5c4OCOC5)c3C[C@H]2CN1C(=O)c1ccccc1 | - | - | 0 | - | 0 | 0
OC(COc1ccc(Cl)c2ccccc12)CN1CCN(c2ccccn2)CC1 (stereo not given) | 0 | ? | 20µM | 0 | 0 | 0
O=C(Nc1ccc(N2CCOCC2)c(Cl)c1)c1ncn[nH]1 | - | 0 | 0 | 20µM | 0 | ?
COc1ccc2nc(NC(=O)c3ccoc3C)sc2c1 | 0 | 0 | 0 | 3.2µM | 0 | 0
CCOC(=O)c1c(C)c(C(=O)NC2CCCCCC2)c(C)n1C | 0 | 0 | 0 | 0 | 0 | 0
SMILES | PK Bst | ALOX15 inhib | ERK AVP block | FLuc inh | Tau filament bind | Hsp90 Hop PPI
Cc1ccccc1Nc1ncnc2c1cnn2-c1ccccc1 | - | 0 | - | 13µM | 0 | 0
CCCC(=O)Nc1nc2ccc(OC)cc2s1 | - | 0 | - | 13µM | 0 | 0
BrC/C=C/CBr | - | 0 | 0 | - | 0 | 0
CC(C)c1nc(N(C)S(C)(=O)=O)nc(-c2ccc(F)cc2)c1/C=C/C(O)CC(O)CC(=O)O (stereo not given) | - | 0 | 0 | - | - | -
O=C(c1cc(C(F)(F)F)cc(C(F)(F)F)c1)N1CCC2(CCN(Cc3ccncc3)CC2)CC1 | - | 0 | 0 | 0[11.4 µM] | 0 | 0
COc1ccc2cc1Oc1ccc(cc1)C[C@@H]1c3c(cc(OC)c4c3Oc3cc5c(cc3O4)CCN[C@H]5C2)CCN1C | - | 0[11.4 µM] | 0[11.5 µM] | 0[11.4 µM] | 0[11.4 µM] | 0[11 µM]
Nc1ccc2cc3ccccc3cc2c1 | - | ? | 0 | - | ? | 0
COc1cccc2c1C(=O)c1c(O)c3c(c(O)c1C2=O)C[C@](O)(C(C)=O)C[C@H]3O[C@@H]1C[C@H](N)[C@H](O)[C@H](C)O1 | - | 0 | 0 | 0 | 1.58µM | ?
S=C=Nc1cccc(NC(=S)NCCCCNC(=S)Nc2cccc(N=C=S)c2)c1 | - | ? | 0 | - | - | -
CC(C)C(=O)NCCn1ccc2ccccc21 | 0 | 0 | 0 | 0 | 0 | 0
